Assay results taken from PubChem BioAssay (NCI).
About 83,000 compounds went through this panel and 20% of them were active in at least one assay; those are over-represented in the sample as a whole.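 48-hour exposure, single concentration, 96-well plates; percent growth endpoint where 0 means no net growth. Active: below 10.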 Unmarked numbers belong to inactive results. Activity calls are given as the source filed them.

System: SR leukemia
Experiment: NCI-60 one-dose screen, 48 h (100 = growth as untreated, 0 = no growth, -100 = all killed)
Details: 10 µM unless noted

| Compound | growth |
| --- | --- |
| C=CCn1c(SCC(=O)Nc2ccc(C(=O)/C=C/c3cc(OC)c(OC)c(OC)c3)cc2)nnc1-c1ccccc1 | 32.5% |
| O=C(CCCC(=O)Nc1ccc(-n2nnc3cc(Cl)c(Cl)cc32)cc1)Nc1ccc(-n2nnc3cc(Cl)c(Cl)cc32)cc1 | 51.2% |
| COc1ccc(Nc2cc(NC(=O)CNc3cc(OC)c(Cl)c(OC)c3Cl)ncn2)cc1 | 78.1% |
| COc1cc(NC(=O)Nc2cnc(Nc3ccc(N4CCOCC4)cc3)nc2Oc2ccc(C(F)(F)F)cc2)cc(OC)c1 | 79.9% |
| CCCCN(CCCC)CC(CN(CC)CC)OC(=O)Nc1ccccc1 (stereo not drawn) | 86.3% |
| N#Cc1ccc(N2Cc3cc(Cl)ccc3OC3=C2C(=O)N(Cc2ccccc2)C3=O)cc1 | -25.7% (active) |
| Nc1c(C(=O)Nc2cccc3ccccc23)sc2nc3c(cc12)CCCCC3 | 19.9% |
| Cc1cc(C)cc(Nc2nccc(-c3c(-c4ccc(F)cc4)ncn3C3CCNCC3)n2)c1 | -31% (active) |
| Nc1c(C(=O)Nc2cccc3ccccc23)sc2nc3c(cc12)COCC3 | 22.4% |
| CC(C)Cc1cc(CNC(=O)C2[C@H]3CN(C(=O)c4ccccc4)C[C@@H]23)nn1-c1ccccc1 (stereo partly drawn) | 90.4% |
| O=C1c2ccccc2C(=O)c2c1oc1c2c(=O)[nH]c2ccc(Cl)cc21 | 33.7% |
| C=C1C(=O)O[C@H]2[C@H]1CC/C(C=Nc1c(N)cc(F)cc1Br)=C\CC[C@@]1(C)O[C@@H]21 | 21.3% |
| Nc1ccc2c(c1)C(=O)C(=O)c1c-2nc2ccccn12 | 2.06% (active) |
| C#C[C@@]1(O)[C@@H](CO)O[C@@H](n2cc(F)c3c(N)ncnc32)[C@@H]1O | 12.9% |
| C=C(C)[C@@H]1CCC=C2CC[C@]3(C)[C@H](CC[C@@H]4[C@@]5(C)CCCNC(C)(C)[C@@H]5CC[C@]43C)[C@H]21 | -25.7% (active) |
| COc1ccc(/C=C/C(=O)C(CC2CCC2)C(=O)/C=C/c2ccc(OC)c(OC)c2)cc1OC | -17% (active) |
| CCOC(=O)C1=C(C)n2nc(CC#N)c(C#N)c2NC1c1ccc(CC)cc1 (stereo not drawn) | 104% |
| CCCCc1ccc(N=Nc2ccc(OCC[N+](C)(C)C)cc2)cc1 | 76% |
| CC(C)NS(=O)(=O)c1cccc(-c2ccc3c4c(n(CCCN(C)C)c(=O)c3c2)-c2ccccc2C4=O)c1 | -27% (active) |
| COc1ccc2[nH]c(=O)c(/C=C/C(=O)c3ccccc3OC)cc2c1 | 2.69% (active) |
| CCOC(=O)c1c(C)nc2c(c1N)/C(=C/c1cccs1)C(=O)N2Cc1ccccc1 | 9.76% (active) |
| C/C(=N/Nc1nc2ccccc2n1C)c1ccccn1 | 3.01% (active) |
| CC(C)NS(=O)(=O)c1cccc(-c2ccc3c(=O)n(CCCN)c4c(c3c2)C(=O)c2ccccc2-4)c1 | 77.6% |
